Experimental data published in PubChem BioAssay AID2284422 (EPA ToxCast).
Active and inactive are the calls of the source. Rule for the calls: active = hit-call score of the fitted dose curve at least 0.9, where 1 is the maximum; inactive = score below 0.9.

Assay: CCTE_Deisenroth_DEVTOX-GLR_Meso_CellCount: Viability Assessment in CCTE's DevTox GLR-Meso Assay, Deisenroth Lab
Experimental: CCTE_Deisenroth_DEVTOX-GLR_Meso assay is a cell-based, multiplex-readout assay that uses RUES2-GLR, a human pluripotent cell line, with measurements taken at 48 hours after chemical dosing in a 384-well microplateCCTE_Deisenroth_DEVTOX-GLR_Meso_CellCount is 1 of 4 assay components calculated from the CCTE_Deisenroth_DEVTOX-GLR_Meso assay and it measures cell count. Using fluorescent nuclei staining, gain-of-signal activity can be used to understand changes in cell viability with fluorescent microscopy. It is designed to make measurements of nuclei counts as a surrogate for cell number, as detected with optical fluorescence microscopy by Perkin Elmer Harmony nuclei detection algorithm. To generalize the intended target to other relatable targets, this assay component is annotated to the cell cycle intended target family, where the subfamily is cytotoxicity.Data from the assay component CCTE_Deisenroth_DEVTOX-GLR_Meso_CellCount was analyzed as 1 assay endpoint. The endpoint the percent change in cell count relative to the 0.2% DMSO control in the CCTE_Deisenroth_DEVTOX-GLR_Meso assay. Furthermore, this assay endpoint can be referred to as a primary readout, because this assay has produced multiple assay endpoints where this one serves as a measure of cytotoxicity.
All assay protocols are aligned to the DevTox GLR-Endo assay workflow. Cells are seeded into 384-well microplates for 24 hours prior to initiating differentiation in defined media for a total duration of 48 hours. A total of two chemical exposures are administered in 24-hour intervals during the 48-hour differentiation period. At the assay termination point, cells are fixed and stained with a fluorescent dye demarcating the nucleus. High-content imaging is used to acquire brightfield and fluorescent channel images across 5 fields per well. Cell identification and mean biomarker fluorescence intensities are calculated with image analysis software to determine the total cell counts for viability assessment and the biomarker expression frequency for each lineage-dependent assay. A typical experimental design tests a 10-point concentration series (1 nM - 200 uM) for 28 compounds in single technical replicate. Assay plate controls include non-differentiated pluripotent cells (baseline control), lineage-specific differentiated cells (differentiation control), and DMSO solvent exposed differentiated cells (solvent control). Experiments typically comprise a minimum of four experimental replicates (n=4).

Structure (SMILES) | AC50 | outcome
CC1=C(/C=C/C(C)=C/C=C/C(C)=C\C(=O)O)C(C)(C)CCC1 | 18.6 µM (active) | –
CC/C(=C(/CC)c1ccc(O)cc1)c1ccc(O)cc1 | 2.86 µM (active) | –
O=C1NS(=O)(=O)c2ccccc21 | – | inactive
CC(=O)Nc1ccc(O)cc1 | – | inactive
CC1=C(/C=C/C(C)=C/C=C/C(C)=C/C(=O)O)C(C)(C)CCC1 | 18.5 µM (active) | –
CC1(C)S[C@@H]2[C@H](NC(=O)Cc3ccccc3)C(=O)N2[C@H]1C(=O)O | – | inactive
CC(C)(c1ccc(O)cc1)c1ccc(O)cc1 | 33.5 µM (active) | –
CS(=O)(=O)OCCCCOS(C)(=O)=O | 57.8 µM (active) | –
Nc1nc2ncc(CNc3ccc(C(=O)N[C@@H](CCC(=O)O)C(=O)O)cc3)nc2c(=O)[nH]1 | – | inactive
Nc1cccc2c1C(=O)N(C1CCC(=O)NC1=O)C2=O (stereo unspecified) | – | inactive
O=c1[nH]cc(F)c(=O)[nH]1 | 4.95 µM (active) | –
CCCC(CCC)C(=O)O | – | inactive
CCN(CC)CCNC(=O)c1c(C)[nH]c(/C=C2\C(=O)Nc3ccc(F)cc32)c1C | 1.18 µM (active) | –
O=C1NC(=O)C(c2ccccc2)(c2ccccc2)N1 | 100 µM (active) | –
O=C1CCC(N2C(=O)c3ccccc3C2=O)C(=O)N1 (stereo unspecified) | – | inactive
CN(Cc1cnc2nc(N)nc(N)c2n1)c1ccc(C(=O)N[C@@H](CCC(=O)O)C(=O)O)cc1 | – | inactive
